# Test results: article PMC5540273 (PLoS ONE, 2017)
# Several values for one entry are separate records, joined by “and”; a condition that tells them apart may be missing. Identical values can stand only once. Like-named read-outs stand apart in the source and are kept apart here.
# How the values were obtained:
# AAK1 = conditions: concentration: 1 μM, replicates: in singlicate, n = 1
# ABL1-nonphosphorylated = conditions: concentration: 1 μM, replicates: in singlicate, n = 1
# ABL1-phosphorylated = conditions: concentration: 1 μM, replicates: in singlicate, n = 1
# ABL2 = conditions: concentration: 1 μM, replicates: in singlicate, n = 1
# ACVR1B = conditions: concentration: 1 μM, replicates: in singlicate, n = 1
# ACVR1 = conditions: concentration: 1 μM, replicates: in singlicate; n = 1
# ACVR2A = conditions: concentration: 1 μM, replicates: in singlicate; n = 1
# ACVR2B = conditions: concentration: 1 μM, replicates: in singlicate, n = 1
# ACVRL1 = conditions: concentration: 1 μM, replicates: in singlicate, n = 1
# ADCK3 = test system: T1, ADCK3; conditions: concentration: 1 μM, replicates: in singlicate, n = 1
# T1 construct: gene CABC1
# ADCK4 = conditions: concentration: 1 μM, replicates: in singlicate, n = 1
# AKT1 = conditions: concentration: 1 μM, replicates: in singlicate, n = 1
# AKT2 = conditions: concentration: 1 μM, replicates: in singlicate, n = 1
# AKT3 = conditions: concentration: 1 μM, replicates: in singlicate, n = 1
# ALK = conditions: concentration: 1 μM, replicates: in singlicate, n = 1
# AMPK-alpha1 = test system: T2, AMPK-alpha1; conditions: concentration: 1 μM, replicates: in singlicate, n = 1
# T2 construct: gene PRKAA1
# 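Further: KINOMEscan kinase panel screen.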
smiles,measurement,setting,value
NCCNS(=O)(=O)c1ccc(-c2ccnc3[nH]ccc23)cc1 [GSK977617],%Inh,AAK1; 1 µM,67% and 57%
same,%Inh,ABL1-nonphosphorylated,0%
same,%Inh,ABL1-phosphorylated; 1 µM,9% and 0%
same,%Inh,ABL2; 1 µM,22% and 1%
same,%Inh,ACVR1B; 1 µM,3% and 0%
same,%Inh,ACVR1,0%
same,%Inh,ACVR2A,0%
same,%Inh,ACVR2B; 1 µM,2% and 0%
same,%Inh,ACVRL1,0%
same,%Inh,ADCK3; 1 µM,0% and 6%
same,%Inh,ADCK4; 1 µM,32% and 21%
same,%Inh,AKT1; 1 µM,77% and 66%
same,%Inh,AKT2; 1 µM,15% and 10%
same,%Inh,AKT3; 1 µM,88% and 83%
same,%Inh,ALK; 1 µM,60% and 36%
same,%Inh,AMPK-alpha1; 1 µM,50% and 38%
Fc1ccc(-c2ncn(CCCN3CCOCC3)c2-c2cccnc2)cc1 [SB-211743],%Inh,AAK1,0%
same,%Inh,ABL1-nonphosphorylated,30%
same,%Inh,ABL1-phosphorylated,34%
same,%Inh,ABL2,0%
same,%Inh,ACVR1B,0%
same,%Inh,ACVR1,2%
same,%Inh,ACVR2A,0%
same,%Inh,ACVR2B,0%
same,%Inh,ACVRL1,6%
same,%Inh,ADCK3,1%
same,%Inh,ADCK4,0%
same,%Inh,AKT1,0%
same,%Inh,AKT2,0%
same,%Inh,AKT3,10%
same,%Inh,ALK,0%
same,%Inh,AMPK-alpha1,4%
O=c1cc(N2CCOCC2)nc2n(Cc3cccc(F)c3)ccn12 [GSK2297430],%Inh,AAK1,5%
same,%Inh,ABL1-nonphosphorylated,0%
same,%Inh,ABL1-phosphorylated,0%
same,%Inh,ABL2,2%
same,%Inh,ACVR1B,0%
same,%Inh,ACVR1,1%
same,%Inh,ACVR2A,6%
same,%Inh,ACVR2B,0%
same,%Inh,ACVRL1,14%
same,%Inh,ADCK3,9%
same,%Inh,ADCK4,0%
same,%Inh,AKT1,0%
same,%Inh,AKT2,9%
same,%Inh,AKT3,0%
same,%Inh,ALK,8%
same,%Inh,AMPK-alpha1,5%
CC(C)(C)n1cnc2c(N)ncnc21 [SKF-97359],%Inh,AAK1,0%
same,%Inh,ABL1-nonphosphorylated,37%
same,%Inh,ABL1-phosphorylated,0%
same,%Inh,ABL2,1%
same,%Inh,ACVR1B,0%
same,%Inh,ACVR1,0%
same,%Inh,ACVR2A,0%
same,%Inh,ACVR2B,0%
same,%Inh,ACVRL1,0%
same,%Inh,ADCK3,0%
same,%Inh,ADCK4,31%
same,%Inh,AKT1,0%
same,%Inh,AKT2,0%
same,%Inh,AKT3,0%
same,%Inh,ALK,29%
same,%Inh,AMPK-alpha1,0%
CCc1ccnc(/C=C/c2n[nH]c3cc(Sc4ccccc4C(=O)NC)ccc23)c1,%Inh,AAK1,22%
same,%Inh,ABL1-nonphosphorylated,98%
same,%Inh,ABL1-phosphorylated,89%
same,%Inh,ABL2,76%
same,%Inh,ACVR1B,3%
same,%Inh,ACVR1,0%
same,%Inh,ACVR2A,0%
same,%Inh,ACVR2B,0%
same,%Inh,ACVRL1,0%
same,%Inh,ADCK3,0%
same,%Inh,ADCK4,0%
same,%Inh,AKT1,0%
same,%Inh,AKT2,0%
same,%Inh,AKT3,8%
same,%Inh,ALK,11%
same,%Inh,AMPK-alpha1,0%
Cl.Cl.Cl.Fc1ccc(-c2ncn(C3CCNCC3)c2-c2ccnc(Nc3ccccc3)n2)cc1 [SB-238039],%Inh,AAK1,0%
same,%Inh,ABL1-nonphosphorylated; 1 µM,0% and 63%
same,%Inh,ABL1-phosphorylated; 1 µM,31% and 12%
same,%Inh,ABL2; 1 µM,5% and 3%
same,%Inh,ACVR1B; 1 µM,58% and 31%
same,%Inh,ACVR1,16%
same,%Inh,ACVR2A,0%
same,%Inh,ACVR2B; 1 µM,0% and 18%
same,%Inh,ACVRL1; 1 µM,20% and 17%
same,%Inh,ADCK3,0%
same,%Inh,ADCK4; 1 µM,25% and 1%
same,%Inh,AKT1; 1 µM,21% and 0%
same,%Inh,AKT2; 1 µM,10% and 7%
same,%Inh,AKT3; 1 µM,24% and 37%
same,%Inh,ALK; 1 µM,21% and 0%
same,%Inh,AMPK-alpha1; 1 µM,15% and 2%
NS(=O)(=O)CCc1cccc(Nc2nccc(-c3c(-c4cccc(NC(=O)c5c(F)cccc5F)c4)nn4ccccc34)n2)c1 [GSK336735],%Inh,AAK1,0%
same,%Inh,ABL1-nonphosphorylated,95.3%
same,%Inh,ABL1-phosphorylated,16%
same,%Inh,ABL2,78%
same,%Inh,ACVR1B,7%
same,%Inh,ACVR1,0%
same,%Inh,ACVR2A,0%
same,%Inh,ACVR2B,37%
same,%Inh,ACVRL1,0%
same,%Inh,ADCK3,9%
same,%Inh,ADCK4,42%
same,%Inh,AKT1,0%
same,%Inh,AKT2,16%
same,%Inh,AKT3,0%
same,%Inh,ALK,24%
same,%Inh,AMPK-alpha1,20%
COc1ccc(COc2cc(-n3cnc4ccccc43)sc2C(N)=O)cc1 [GSK1024304],%Inh,AAK1,29%
same,%Inh,ABL1-nonphosphorylated,0%
same,%Inh,ABL1-phosphorylated,0%
same,%Inh,ABL2,15%
same,%Inh,ACVR1B,0%
same,%Inh,ACVR1,0%
same,%Inh,ACVR2A,0%
same,%Inh,ACVR2B,0%
same,%Inh,ACVRL1,0%
same,%Inh,ADCK3,0%
same,%Inh,ADCK4,0%
same,%Inh,AKT1,0%
same,%Inh,AKT2,0%
same,%Inh,AKT3,54%
same,%Inh,ALK,23%
same,%Inh,AMPK-alpha1,26%
CN(C1=C(c2ccccc2)C(=O)NC1=O)c1ccccc1 [SB-334860],%Inh,AAK1,7%
same,%Inh,ABL1-nonphosphorylated,0%
same,%Inh,ABL1-phosphorylated,0%
same,%Inh,ABL2,0%
same,%Inh,ACVR1B,0%
same,%Inh,ACVR1,1%
same,%Inh,ACVR2A,0%
same,%Inh,ACVR2B,4%
same,%Inh,ACVRL1,0%
same,%Inh,ADCK3,12%
same,%Inh,ADCK4,15%
same,%Inh,AKT1,0%
same,%Inh,AKT2,23%
same,%Inh,AKT3,0%
same,%Inh,ALK,0%
same,%Inh,AMPK-alpha1,0%
Cc1cccc(-c2nc(Nc3ccc4ncsc4c3)c3ccccc3n2)n1 [GW867588],%Inh,AAK1,7%
same,%Inh,ABL1-nonphosphorylated,0%
same,%Inh,ABL1-phosphorylated,0%
same,%Inh,ABL2,20%
same,%Inh,ACVR1B,35%
same,%Inh,ACVR1,15%
same,%Inh,ACVR2A,0%
same,%Inh,ACVR2B,2%
same,%Inh,ACVRL1,0%
same,%Inh,ADCK3,0%
same,%Inh,ADCK4,0%
same,%Inh,AKT1,12%
same,%Inh,AKT2,0%
same,%Inh,AKT3,0%
same,%Inh,ALK,0%
same,%Inh,AMPK-alpha1,19%
O=c1cc(N2CCOCC2)nc2n(Cc3cccc(C(F)(F)F)c3)ccn12 [GSK2297543],%Inh,AAK1,0%
same,%Inh,ABL1-nonphosphorylated,0%
same,%Inh,ABL1-phosphorylated,0%
same,%Inh,ABL2,3%
same,%Inh,ACVR1B,0%
same,%Inh,ACVR1,5%
same,%Inh,ACVR2A,0%
same,%Inh,ACVR2B,0%
same,%Inh,ACVRL1,0%
same,%Inh,ADCK3,21%
same,%Inh,ADCK4,16%
same,%Inh,AKT1,0%
same,%Inh,AKT2,0%
same,%Inh,AKT3,15%
same,%Inh,ALK,0%
same,%Inh,AMPK-alpha1,4%
COc1ccc(S(=O)(=O)NC2CCN(c3cc(C)nc(Nc4cccc(C#N)c4)n3)CC2)cc1.O=C(O)C(F)(F)F [GSK1653539],%Inh,AAK1,0%
same,%Inh,ABL1-nonphosphorylated,0%
same,%Inh,ABL1-phosphorylated,0%
same,%Inh,ABL2,1%
same,%Inh,ACVR1B,0%
same,%Inh,ACVR1,0%
same,%Inh,ACVR2A,0%
same,%Inh,ACVR2B,0%
same,%Inh,ACVRL1,0%
same,%Inh,ADCK3,20%
same,%Inh,ADCK4,35%
same,%Inh,AKT1,0%
same,%Inh,AKT2,0%
same,%Inh,AKT3,0%
same,%Inh,ALK,5%
same,%Inh,AMPK-alpha1,0%
CN1c2ccc(CNc3ccc(F)cc3)cc2-c2c(cnn2C)S1(=O)=O,%Inh,AAK1,0%
same,%Inh,ABL1-nonphosphorylated,21%
same,%Inh,ABL1-phosphorylated,0%
same,%Inh,ABL2,0%
same,%Inh,ACVR1B,0%
same,%Inh,ACVR1,0%
same,%Inh,ACVR2A,1%
same,%Inh,ACVR2B,0%
same,%Inh,ACVRL1,0%
same,%Inh,ADCK3,2%
same,%Inh,ADCK4,5%
same,%Inh,AKT1,0%
same,%Inh,AKT2,0%
same,%Inh,AKT3,0%
same,%Inh,ALK,8%
same,%Inh,AMPK-alpha1,0%
